Our source for the outcome and AC50 values is PubChem BioAssay (EPA / NIEHS).

Active and inactive are the calls of the source. How the source made its calls: active means hit-call score of the fitted dose curve at least 0.9, where 1 is the maximum; inactive means score below 0.9.

A word on the AC50: it is the midpoint of the concentration-response curve, whichever way the signal moves.

The assay is described as follows: ATG_TAL_CIS: Attagene CIS-FACTORIAL HepG2 Assay for human TAL Basal Promoter (AID 2282966). As to conditions: HepG2 Attagene cis-factorial TAL promoter reporter; actives raise or lower the signal. As to the method: ATG_CIS is a cell-based, multiplexed-readout assay that uses HepG2, a human liver cell line, with measurements taken at 24 hours after chemical dosing in a 24-well plate.ATG_TAL_CIS is one of 52 assay component(s) measured or calculated from the ATG_CIS assay. It is designed to make measurements of mRNA induction, a form of inducible reporter, as detected with fluorescence intensity signals by Reverse transcription polymerase chain reaction (RT-PCR) and Capillary electrophoresis technology.Data from the assay component ATG_TAL_CIS was analyzed into 1 assay endpoint. This assay endpoint, ATG_TAL_CIS, was analyzed with bidirectional fitting relative to DMSO as the negative control and baseline of activity. Using a type of inducible reporter, measures of mRNA for gain or loss-of-signal activity can be used to understand the background control at the transcription factor-level as they relate to the gene . Furthermore, this assay endpoint can be referred to as a secondary readout, because this assay has produced multiple assay endpoints where this one serves a background control function. To generalize the intended target to other relatable targets, this assay endpoint is annotated to the background measurement intended target family, where the subfamily is internal marker.
Human liver HepG2 cells are transiently transfected with multiple reporter transcription units (MRTUs) in 6-well plates using FuGene 6 reagent (Roche; 3 ml FuGene/1 mg DNA). The MRTU constructs are regulated by a cis-regulating element (promoter). […] A major difference between the CIS and TRANS system is that in CIS activities of endogenous TFs are measured, whereas the TRANS assay evaluates changes in activities of exogenous, chimeric NR-Gal4 proteins. […] At the end of 24 hour incubation, total RNA was isolated using TriZol reagent (Invitrogen). The isolated RNA is then reverse-transcribed using oligo(dT) primer and Mo-MLV reverse transcriptase (Invitrogen) with DNAse I (Ambion) treatment for 30 min. The one-tenth of the produced cDNA was amplified by PCR using Taq DNA polymerase (Invitrogen) and two reporter sequence-specific primers. The PCR products were fluorescently labeled by primer extension with 6-arboxyfluorescein (6-FAM) 5'-labeled reporter sequence-specific primer (2 min at 95 C, 20 s at 68 C and 10 min at 72 C) and these products were digested with 5U of HpaI (New England Biolabs) for 2h at 37 C. The fragments were purified using Qiaquick PCR columns (Qiagen), analyzed on an ABI 3130xL genetic analyzer (Applied Biosystems) with peak positions identified by using a set of X-rhodamine (ROX)-labeled MapMarker1000 molecular weight standards (BioVentures). The raw capillary electrophoresis data was processed using Attagraph software (Attagene).
For the compound `O=P(c1ccccc1)(c1ccccc1)c1ccccc1`, the compound was called inactive. Take `CC1=CC(=O)NS(=O)(=O)O1`: the call was inactive. The same measure, in the same setting: for `CCC(C(=O)NC(N)=O)c1ccccc1` (stereo not given) the value was “inactive”. Turning to `COC(C)CCO` (stereo not given), the call was inactive. Still for that read-out and setting: for `CCCCOCCOCCOCCOCCO` the value was “inactive”; for `CC(=O)c1c(C)cc(C(C)(C)C)cc1C`, “inactive”; for `CCCCCCCCCCCCCOS(=O)(=O)O`, “inactive”. Still for that read-out and setting: in the case of `CC1=CCC(O)(C(C)C)CC1` (stereo not given) it was “inactive”; in that of `O=C(O)c1ccc([N+](=O)[O-])cc1`, “inactive”. The same measure, in the same setting: in the case of `Cc1ccccc1C=O` it was “inactive”; in that of `C=CC(=O)OCCn1c(=O)n(CCOC(=O)C=C)c(=O)n(CCOC(=O)C=C)c1=O`, “inactive”; in that of `CC(C)c1ccc(C(C)C)cc1`, “inactive”.

Regarding `CCCCCCCCC=O`, the outcome was inactive. Still for that read-out and setting: for `CCCCCC=CCC(=O)OC` the value was “inactive”. Same read-out and setting: in the case of `CCCCCC(=O)OCCc1ccccc1` it was “inactive”; in that of `O=C[C@H](O)[C@H](O)[C@H](O)CO`, “inactive”; in that of `CCCCOCCOCCSC#N`, “inactive”. `C=CC(C)(O)CCC=C(C)CCC=C(C)C` (stereo not given): the AC50 is 166 µM (active). With `CC(=O)OCC=Cc1ccccc1`, the outcome was inactive. The same measure, in the same setting: for `C=C(C)C(=O)OCCOC(=O)CC(C)=O` the value was “inactive”. Consider `CC1(C)[C@@H]2CC[C@@]1(C)[C@H](O)C2`, for which the call was inactive. Still for that read-out and setting: for `Fc1c(F)c(F)c(Br)c(F)c1F` the value was “inactive”; for `CC(C)OP(=O)(CP(=O)(OC(C)C)OC(C)C)OC(C)C`, “inactive”.

Turning to `O=C(O)c1cccc([N+](=O)[O-])c1`, the compound was classed as inactive.

Take `COc1cc(C)cc(O)c1`: the compound was classed as inactive.

Take `CC(C)Oc1ccccc1O`: the compound was classed as inactive. The same measure, in the same setting: for `CN(C)CCOCCN(C)C` the value was “inactive”; for `CC1CCC(C(C)CS)CC1S` (stereo not given), “inactive”; for `CN(C)C(=N)N=C(N)N`, “inactive”.

Consider `COc1cc2ncnc(Nc3cccc(Cl)c3)c2cc1OC`, for which the AC50 is 13.4 µM (active). As to `N#Cc1nc(Cl)c(Cl)c(Cl)c1Cl`, the compound was classed as inactive.

Consider `C=C[C@@H](C)CCC=C(C)C`, for which the outcome was inactive. The same measure, in the same setting: in the case of `CC1(C)CCC(C)(C)c2cc(C(=O)Nc3ccc(C(=O)O)cc3)ccc21` it was “inactive”; in that of `CC(C)=CCCC(C)=CCCC(C)=CCO`, “inactive”. The same measure, in the same setting: for `Nc1cc([N+](=O)[O-])ccc1O` the value was “inactive”. Consider `CC(C)CCCCCCCOC(=O)c1ccc(C(=O)OCCCCCCCC(C)C)c(C(=O)OCCCCCCCC(C)C)c1`, for which the call was inactive. Still for that read-out and setting: in the case of `O=Nc1ccc(Nc2ccccc2)cc1` it was “inactive”; in that of `COc1ccc(OC)c(OC)c1`, “inactive”; in that of `CC(=O)O[C@]1(C(C)=O)CC[C@H]2[C@@H]3C[C@H](C)C4=CC(=O)CC[C@]4(C)[C@H]3CC[C@@]21C`, “inactive”. The same measure, in the same setting: in the case of `NCCCCCCN` it was “inactive”.
